Source: ChEMBL document CHEMBL3988442, “University of Dundee, Small-Polar-MMV Screening Library” (2021)

Experiments:
[1] = biological target: T1, Aspartate--tRNA(Asp/Asn) ligase (Mycobacterium tuberculosis (strain ATCC 25618 / H37Rv)) (UniProt P9WFW3); assay: Assay for Asp RNA synthetase-1 from Mycobacterium tuberculosis; format: functional; parameters: scale not given: direction of the effect not stated beside the values; settings: 30 µM; further: in the data most compounds retested in dose-response had high values
T1 sequence (whole entry): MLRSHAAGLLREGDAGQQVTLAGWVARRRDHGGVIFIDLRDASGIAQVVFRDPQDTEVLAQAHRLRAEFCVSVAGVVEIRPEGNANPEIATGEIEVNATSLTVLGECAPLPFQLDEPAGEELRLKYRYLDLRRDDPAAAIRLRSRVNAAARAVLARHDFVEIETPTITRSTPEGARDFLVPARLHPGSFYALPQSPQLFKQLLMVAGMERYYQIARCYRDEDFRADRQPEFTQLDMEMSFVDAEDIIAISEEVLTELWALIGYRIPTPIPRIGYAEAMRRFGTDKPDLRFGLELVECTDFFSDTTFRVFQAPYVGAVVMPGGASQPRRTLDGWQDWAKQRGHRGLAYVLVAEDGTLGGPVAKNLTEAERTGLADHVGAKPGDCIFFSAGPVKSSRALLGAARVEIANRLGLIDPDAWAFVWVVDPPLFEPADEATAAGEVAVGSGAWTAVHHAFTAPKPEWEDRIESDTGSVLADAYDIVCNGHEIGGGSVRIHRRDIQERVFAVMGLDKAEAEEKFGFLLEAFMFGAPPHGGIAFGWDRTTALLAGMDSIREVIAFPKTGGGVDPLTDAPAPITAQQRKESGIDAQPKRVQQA

[2] = biological target: Shiga toxin 2 (Escherichia coli O157:H7) (UniProt P09385+P09386); assay: E. coli 0.157:H7 Shiga Toxin SOP - stx2 screening assay; format: functional; parameters: scale not given: direction of the effect not stated beside the values; settings: 30 µM

Compound	Percent Effect [1] [%]	Percent Effect [2] [%]
Cc1noc(NC(=O)c2ccc(Br)cc2)n1	-2.92	54.5
CCc1noc(C)c1C(=O)N1CCCC1c1c(C)nn(C)c1OC (stereo not given)	-3.25	5.57
CS(=O)(=O)CCC(=O)N1CCC2(CCCN(C3CCOCC3)C2=O)C1 (stereo not given)	3.37	-8.62
CN(C)c1ccc(CNc2cncc(-n3cccn3)n2)cc1	-4.37	-28
CC(NC(=O)N(C)Cc1ccsc1)c1ccc2c(c1)OCO2 (stereo not given)	1.79	28.8
CCc1nc(C(=O)N2CCN(C)CC2C)nn1-c1ccccc1Cl (stereo not given)	11.5	26.3
CC1CN(CC2CCCCC2)CCN1c1ccc2nncn2n1 (stereo not given)	-1.32	-96.5
O=C(COc1cccc2c1CCC2=O)NCCOc1ccccc1	12.7	-35
O=c1ccc(-c2ccccc2F)nn1CCN1CCCS1(=O)=O	-1.45	-0.28
CC(=O)N1CC[C@@H]2CN(C(=O)c3ccco3)CCO[C@@H]2C1	4.25	-3.17
CC(c1ccc(Cl)cc1)N1CCN(CCS(C)(=O)=O)CC1 (stereo not given)	-1.84	1.09
COCCOc1ccccc1C(=O)N1CCCCC1c1nccs1 (stereo not given)	4.67	-6.36
CCc1nc(CN2CCCN(C(=O)c3cn[nH]c3CC)CC2)cs1	-1.54	-78.4
CC(C)c1cnc(CNc2c(F)cccc2-n2cccn2)o1	-0.919	9.22
Cc1nc(C2CCCN2Cc2ncc(C(C)C)o2)no1 (stereo not given)	-2.92	-16.6
O=C(COc1coc(CN2CCCCC2)cc1=O)Nc1ccc(Cl)cc1	3.86	-36.2
OC(CN1CCN(Cc2nnc(C3CC3)o2)CC1)c1ccccc1 (stereo not given)	-1.28	6.16
CS(=O)(=O)c1cccc(C(N)c2ccc(F)c(F)c2)c1 (stereo not given)	-1.19	-2.5
CC(C(=O)N1CCCC1)N1CCC(c2nccn2Cc2cscn2)CC1 (stereo not given)	1.8	-3.75
COCC1COCCC12CCN(C(=O)CCOc1ccccc1)CC2 (stereo not given)	1.23	0.928
CN(Cc1cnn(C)c1)C(=O)NCc1csc(Br)c1	4.08	32.1
CC(c1nc(C(C)(C)C)no1)N1CCN(CC(=O)N2CCOCC2)CC1 (stereo not given)	-1.23	7.56
CC[C@H](C)Nc1nccc(-c2cnc3sc(C)c(C)n3c2=O)n1	0.808	-27.1
O=C(CN1CCCCC1Cn1cncn1)NCCC1=CCCCC1 (stereo not given)	2.88	11.4
Cc1ccsc1C(=O)N1CC(C(=O)N2CCOCC2)C2(CCOCC2)C1 (stereo not given)	7.88	-8.92

Compound	Percent Effect [1] [%]	Percent Effect [2] [%]
CCn1nc(C)c(CCNC(=O)C2CCCN(CC(N)=O)C2)c1C (stereo not given)	-2.59	7.92
CC(C)(C)n1ncc2c1NC(=O)CC2c1ccc(OCC(N)=O)cc1 (stereo not given)	-2.88	21.3
CCc1cccc(NS(=O)(=O)c2cc3c(c(C(=O)O)c2)OCCO3)c1	-2.26	-33.5
Cc1ccc2c(c1)c(CNC(=O)C1CCN(C(C)C)CC1)nn2C	-0.814	-2.96
Cc1cccc(N2CCN(C(=O)Nc3cnn(CC(N)=O)c3)CC2)c1	-2.01	-45.6
CN(Cc1ccon1)C(=O)C1CC(=O)N(Cc2ccncc2)C1 (stereo not given)	5.91	6.22
O=c1nc(SCc2ccncc2)c2c(n1CCO)CCCC2	-6.81	-5.81
CNc1cc2c(nn1)CCN(C(=O)c1ccc(-n3nccc3C)cc1)C2	-2.02	26.8
CCOc1ccccc1C(=O)NS(=O)(=O)c1ccc2c(c1)OCCCO2	-0.534	19.9
Cc1cc(C2CCCN(CCCNS(C)(=O)=O)C2)n[nH]1 (stereo not given)	-3.97	8.81
O=C(c1cccnc1)N1CCC2(CC1)CCN(c1ccsc1)C2=O	3.8	-6.67
COc1ccccc1CC1CCCN(CCC#N)C1 (stereo not given)	-3.31	32.8
CCc1nc(CN2CCCC(NCc3ccc(C(N)=O)cc3)C2)no1 (stereo not given)	-2.68	-8.49
CC(C)CN1CCC2(C=C(C(=O)N3CCCC3)c3ccccc32)CC1	0.582	-8.02
O=C(NCCNc1ncccn1)N(Cc1ccc(F)cc1F)C1CC1	-3.51	12.1
Cc1cnc(N2CCC3(CCN(CC4CC4)C3=O)CC2)nc1	-3.05	-8.57
O=C(c1ccc(Br)o1)N1CCCC(n2cncn2)C1 (stereo not given)	5.01	-10.4
COc1ccc(CN2CCc3ncnc(C4CCOC4)c3CC2)cc1 (stereo not given)	-0.146	-53.7
Cc1cc(C)c2c(c1)C1(CC(=O)Nc3c1cnn3C(C)C)C(=O)N2 (stereo not given)	1.68	1.39
CC1(C)CC(N(Cc2ccccc2)Cc2cccnc2)CC(C)(C)N1	-4.09	-6.83
COc1ccc(-c2noc(C(=O)NCCN3CCCCC3)n2)cc1OC	-1.25	-77.4
COCC1CN(Cc2ccc(C)o2)Cc2nnn(CC3CC3)c21 (stereo not given)	-0.416	-35.9
NC[C@H]1CC[C@H](C(NC(=O)c2cccc(F)c2)c2ccccn2)CC1 (stereo not given in full)	-0.28	-71.9
Cn1cnnc1C1CCCN(C(=O)c2n[nH]c3ccccc23)C1 (stereo not given)	-3.14	-4.11
CC1CN(C)CCN1C(=O)c1ccn(-c2cccc(Cl)c2)n1 (stereo not given)	-2.06	-4.97

Compound	Percent Effect [1] [%]	Percent Effect [2] [%]
CC(=O)N1CCc2c(nc(-c3ccncc3)nc2N(C)CC(O)CO)C1 (stereo not given)	-1.07	5.83
CN(C)CC1CN(Cc2csc(C3CCCC3)n2)CCO1 (stereo not given)	1.38	14.5
CCn1ccnc1CN1C[C@@H](CN2CCCC2)[C@@H](CO)C1	-3.33	6.48
CC(C)OCCOCc1cccc(NC(=O)NCc2ccncc2)c1	13	-69.6
CC(C)CNC(=O)c1ccc2nnc(C3CCN(S(C)(=O)=O)C3)n2c1 (stereo not given)	3.22	3.22
O=C(NCCOc1ccc2c(c1)CCC2)N1CCS(=O)(=O)CC1	-1.48	-52.5
COc1ccc(S(N)(=O)=O)cc1C(=O)N(C)Cc1cc(C)on1	-2.1	-47
NC(=O)C1CN(C(=O)Nc2ccccc2-c2cccs2)CCO1 (stereo not given)	-9.88	-14.7
Cc1nc(C2CCCN(C(=O)Cn3ccccc3=O)C2)no1 (stereo not given)	-1.54	25.3
CCOc1ccc(-n2nnc(C(=O)O)c2-c2ccncc2)cc1	3.77	-21.9
COCCCC1(CO)CCCN(CCc2ccccc2)C1 (stereo not given)	-0.201	-15.6
c1ccc(-c2nc(CN3CCCC3Cn3cncn3)cs2)cc1 (stereo not given)	0.143	5.25
CCOc1ccc(C(C)NC(=O)N2CCC(C(N)=O)CC2)cc1OC (stereo not given)	-0.725	10.2
CNS(=O)(=O)c1ccc(C(=O)N2CCCC2Cc2ccccc2)o1 (stereo not given)	-3.06	18.2
COc1ccc(OC)c(Sc2ncccc2C(=O)N(C)CCC#N)c1	-6.44	13.3
Cc1cccc(N2CCC(NC(=O)CCCc3cccs3)CC2)n1	8.77	-2
Cc1cc(C)c(CNC(=O)N2CCN(c3ncccn3)CC2)c(=O)[nH]1	-0.7	-6.87
Cc1nn2cccnc2c1C(=O)N1CCCC(Nc2ccccc2)C1 (stereo not given)	1.98	8.26
NC(=O)NCCC(=O)NCc1cccnc1N1CCc2ccccc2C1	-1.71	6.61
Cc1cccc(-c2nc(C)nn2CC(=O)N(C)C2CC2)c1	-4.28	6.5
CN(C)CCO[C@H]1CN(Cc2cccc(C#N)c2)[C@@H]2COC[C@H]12	1.95	-21.2
COC[C@@H]1CC[C@H]2[C@H](CCN2S(=O)(=O)c2cccc(C)c2)O1	3.92	-4.66
COc1ncccc1C(=O)N1CCC(c2nnc(C3CC3)o2)CC1	3.02	0.085
O=C(c1cccc(N2CCCC2=O)c1)N1CCCC(n2cncn2)C1 (stereo not given)	-4.55	17.8
Cc1ccc(C(=O)N2CCN(CCC(C)(C)C)CC2)c(=O)[nH]1	-4.54	1.57

Compound	Percent Effect [1] [%]	Percent Effect [2] [%]
CCCNC(=O)NC(=O)CN(CC(C)O)c1ccccc1 (stereo not given)	1.53	20.6
O=C1NCC[C@]12CN(Cc1ccoc1)C[C@H]2c1ccccc1	1.06	-14.1
CCOCC1CN(Cc2cnn(C)c2)Cc2ncn(CC3CC3)c21 (stereo not given)	2.64	3.02
CS(=O)(=O)NCC1CCCN(Cc2ccc(F)c3cccnc23)C1 (stereo not given)	5.29	-44.4
CN(C)c1ccc(CCNC(=O)NCc2ccc(N(C)C)nc2)cc1	2.84	5.6
CCOCCN1CCN(Cc2nnc(C3CC3)o2)CC1CC (stereo not given)	1.06	-12.2
COC(=O)C1CCN(C(=O)c2ccc(NS(C)(=O)=O)c(C)c2)CC1	-2.94	-1.7
COCc1nc(N(C)C)ncc1C(=O)NC(C)C	-0.697	-16.3
Cc1ccc2oc(C(=O)N3CCC(C(=O)N4CCCC4)CC3)cc2n1	1.57	-16.4
COC(=O)c1cc(C(=O)N2CCOCC2(C)C)n(-c2ccccc2)n1	-4.48	13.3
Cc1cnn(CC2CN(Cc3nnc(C4CC4)o3)CCO2)c1 (stereo not given)	-2.56	24.8
COc1cc(CN(C)C(=O)NCCC2CCCO2)ccc1SC (stereo not given)	-3.98	-6.71
Cc1nn(C)c(N(C)C)c1CNCc1cccc(CN(C)C(C)C)c1	2.27	5.42
CN(C)C(=O)CS(=O)(=O)Cc1cc(Cl)c2c(c1)OCO2	0.927	25.6
Cn1ncc2c1C(COCC1CC1)CN(Cc1ccc(F)cc1)C2 (stereo not given)	-2.09	-5.43
COc1ccc(NC(=O)C2CCOC2)c(N2CCN(C(C)=O)CC2)n1 (stereo not given)	1.42	-6.14
COc1cccc(CN2C[C@@H]3COC[C@]3(COCc3ccncc3)C2)c1	2.95	5.94
CCOC(C)c1nc(CN2CCN(c3nccc(C)n3)CC2)cs1 (stereo not given)	-0.859	-1.8
O=C(Nc1ccccn1)C1=NN(c2ccccc2)C(=O)CN1	0.657	-27.9
O=C(CCn1ccc2cc(Br)ccc21)NCc1ccc(C(=O)O)cc1	8.3	30.7
COc1nn(C)cc1C(=O)N1CCC(c2nnc(C3CC3)o2)CC1	-1.47	-8.92
O=C(Cn1nc2c(cc1=O)CSCC2)NC(Cc1ccccc1)C(=O)O (stereo not given)	0.581	-19.5
O=C(CN1CCCC1Cn1cncn1)NC(C1CC1)C1CC1 (stereo not given)	2.42	-2.93
COCc1cccc(CNCc2c(C)nn(C)c2N(C)C)c1	6.21	1.1
CN(C)S(=O)(=O)N1CCC(Oc2ccc(C#N)cn2)CC1	5.76	-4.88
